High-throughput results deposited in PubChem by several laboratories.
Rows were chosen to be rich in hits. Some 3.2% of all compounds tested hit in one or more screens of this group.
MEKK2 WT-MEK5: modulators of MEK5 binding to wildtype MEKK2, primary screen, biochemical, multiplex bead flow cytometry, Alexa488-MEK5 | Alexa488-MEK5 binding to MEKK2 WT; actives lie on both sides | binding response (% of control), % at 10 µM | AID 1531, 2009 | hit rate 1.1% among 290,000 | Mitogen-activated protein kinase kinase kinase 2 (Homo sapiens), Q9Y2U5; in the data active means binding response below about 67% or above about 130%
SKN-1 inh: suppressors of acrylamide-induced Pgst-4::GFP reporter in worms, primary screen, SKN-1 inhibitor project, whole organism, uHTS, GFP/RFP fluorescence ratio, strain VP596 | C. elegans VP596 Pgst-4::GFP/RFP ratio, 24 h | inhibition, % at 21.8 µM | hit rate 0.49% among 360,000 | AID 624304, 2012;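 active means interference check ratio from 0.5 to 1.5 plus GFP to RFP signal ratio inhibition reaching or exceeding a fixed threshold, cut at about 30% in these data, passing the limit was not always enough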
MEKK2 mut-MEK5: MEK5 binding signal on mutant MEKK2 PB1, primary screen, biochemical, multiplex bead flow cytometry, Alexa488-MEK5 | AID 1530, 2009 | hit rate 0.35% among 290,000 | Alexa488-MEK5 binding to MEKK2 mutant | percent response, % at 10 µM; in the data active means percent response above about 24%, passing the limit was not always enough
NRP1-CendR mod: modulators of CendR peptide binding to NRP-1, primary screen, biochemical, fluorescence polarization, uHTS. hit rate 0.85% among 360,000. Neuropilin-1 (Homo sapiens), O14786. FAM-RPARPAR peptide binding to NRP-1. AID 602438, 2012. inhibition, % at 25 µM;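 active means inhibition or corrected inhibition above about 18%, plus a signal ratio from 0.5 to 1.5, limit read from the data, passing the limit was not always enough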
MEKK3 PB1 HTS: modulators of MEKK3-MEK5 PB1 binding, primary screen, biochemical, wildtype MEKK3, multiplex bead flow cytometry, Alexa488-MEK5; Mitogen-activated protein kinase kinase kinase 3 (Homo sapiens), Q99759; bead-based flow cytometry, Alexa488-MEK5 binding to MEKK3; actives lie on both sides; 0 = blocked by unlabeled MEK5, 100 = vehicle; binding response (% of control), % at 10 µM; hit rate 1.4% among 290,000; AID 1529, 2009;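 active means binding response more than 3 SD above or below the average of its plate-row segment, actives on both sides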;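 further: Alexa488 bead fluorescence after subtracting the streptavidin-only scavenger bead signal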
Target sequence (Q99759 whole entry, looked up): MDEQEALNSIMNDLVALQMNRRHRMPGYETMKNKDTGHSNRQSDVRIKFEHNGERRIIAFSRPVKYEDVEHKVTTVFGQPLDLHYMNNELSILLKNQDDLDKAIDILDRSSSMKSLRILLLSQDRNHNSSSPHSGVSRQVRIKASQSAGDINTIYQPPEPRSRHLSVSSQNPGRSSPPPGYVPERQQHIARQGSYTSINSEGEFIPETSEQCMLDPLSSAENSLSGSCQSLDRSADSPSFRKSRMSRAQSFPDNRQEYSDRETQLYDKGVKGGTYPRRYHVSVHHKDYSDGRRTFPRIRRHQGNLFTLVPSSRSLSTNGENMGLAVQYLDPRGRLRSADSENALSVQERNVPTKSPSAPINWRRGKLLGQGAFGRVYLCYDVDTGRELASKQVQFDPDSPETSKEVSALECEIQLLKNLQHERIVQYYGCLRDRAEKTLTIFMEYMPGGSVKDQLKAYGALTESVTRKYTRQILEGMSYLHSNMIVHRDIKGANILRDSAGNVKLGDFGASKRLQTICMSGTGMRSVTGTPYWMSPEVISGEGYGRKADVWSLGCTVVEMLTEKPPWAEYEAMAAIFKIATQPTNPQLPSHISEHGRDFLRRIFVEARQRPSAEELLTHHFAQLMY
Starred values were filed as active, the others as inactive.

What do the screens show for `Cc1ccccc1CN1C(=O)CS/C1=N/N=C/c1ccco1`?
MEKK2 WT-MEK5: 94; SKN-1 inh: 4; MEKK2 mut-MEK5: -15; NRP1-CendR mod: 29*; MEKK3 PB1 HTS: 97

Results for Cc1ccc(-c2cc(C(=O)N/N=C/c3c(C)nn(-c4ccccc4)c3C)[nH]n2)cc1 ?
SKN-1 inh: 47*; NRP1-CendR mod: 2

Results for Cc1cc(NS(=O)(=O)c2ccc(NC(=O)CSc3nc4ncc(Cl)cc4[nH]3)cc2)nc(C)n1 ?
MEKK2 WT-MEK5: -4.0*; SKN-1 inh: -1; MEKK2 mut-MEK5: 9; NRP1-CendR mod: -1; MEKK3 PB1 HTS: 96

What do the screens show for `COc1ccc(NC(=O)C2CCN(S(=O)(=O)c3cn(C)nc3C)CC2)cc1`?
MEKK2 WT-MEK5: 101; SKN-1 inh: 18; MEKK2 mut-MEK5: -1; NRP1-CendR mod: 9; MEKK3 PB1 HTS: 102

What do the screens show for `COCCNC(=S)N(CCc1c(C)[nH]c2ccc(Cl)cc12)Cc1cccs1`?
MEKK2 WT-MEK5: 112; SKN-1 inh: 20; MEKK2 mut-MEK5: -3; NRP1-CendR mod: 4; MEKK3 PB1 HTS: 80

How did Cc1cccc(-c2nc(CS(=O)CC(=O)N3CC(C)CC(C)C3)c(C)o2)c1 (stereo not drawn) do in these assays?
MEKK2 WT-MEK5: 98; SKN-1 inh: 5; MEKK2 mut-MEK5: 0; NRP1-CendR mod: -4; MEKK3 PB1 HTS: 100

How did Cc1cc2ccccc2n1CCNC(=O)C1CC1 do in these assays?
MEKK2 WT-MEK5: 89; SKN-1 inh: 47*; MEKK2 mut-MEK5: 0; NRP1-CendR mod: 6; MEKK3 PB1 HTS: 99

What do the screens show for `COc1ccccc1Cc1c(C(C)(C)C)nc2c3ccccc3ccn12`?
SKN-1 inh: -1; NRP1-CendR mod: 5

How did CCOc1ccccc1NC(=O)NCc1ccccc1 do in these assays?
MEKK2 WT-MEK5: 95; SKN-1 inh: 6; MEKK2 mut-MEK5: -10; NRP1-CendR mod: 12; MEKK3 PB1 HTS: 92

How did CCCCCCCCCOC(=O)C1N2C(=O)[C@@H](NC(=O)COc3ccccc3)[C@H]2SC1(C)C (stereo partly drawn) do in these assays?
MEKK2 WT-MEK5: 102; SKN-1 inh: 9; MEKK2 mut-MEK5: -4; NRP1-CendR mod: 22*; MEKK3 PB1 HTS: 104

How did O=C(CC[C@H]1O[C@@H](n2ccc(=O)[nH]c2=O)[C@H](O)[C@@H]1O)NCCCc1ccccc1 do in these assays?
SKN-1 inh: 9; NRP1-CendR mod: 13

What do the screens show for `O=C(CNC(=O)c1cccs1)N=Nc1c(O)[nH]c2ccc([N+](=O)[O-])cc12`?
MEKK2 WT-MEK5: 94; SKN-1 inh: 22; MEKK2 mut-MEK5: 0; NRP1-CendR mod: 30*; MEKK3 PB1 HTS: 97

Results for COc1cccc(CNC(=O)[C@@H](C)N2C(=O)N3CCc4c([nH]c5ccc(OC)cc45)C3(C)C2=O)c1 (stereo partly drawn) ?
MEKK2 WT-MEK5: 103; SKN-1 inh: 4; MEKK2 mut-MEK5: 1; NRP1-CendR mod: -10; MEKK3 PB1 HTS: 100

Results for Cc1cc(C)c(OCCOCCN2CCNCC2)c(C)c1 ?
MEKK2 WT-MEK5: 112; SKN-1 inh: 39*; MEKK2 mut-MEK5: 4; NRP1-CendR mod: 1; MEKK3 PB1 HTS: 108

How did CCn1nc(C)c(CN2CCC(C(=O)Nc3cccc(-c4cccc(Cl)c4)c3)CC2)c1C do in these assays?
MEKK2 WT-MEK5: 146*; SKN-1 inh: -3; MEKK2 mut-MEK5: 12; NRP1-CendR mod: 5; MEKK3 PB1 HTS: 100

What do the screens show for `CCCCn1c(N)c(N(CC)C(=O)C(c2ccccc2)c2ccccc2)c(=O)[nH]c1=O`?
MEKK2 WT-MEK5: 100; SKN-1 inh: 0; MEKK2 mut-MEK5: 64*; NRP1-CendR mod: 1; MEKK3 PB1 HTS: 82

How did O=C(CNC(=O)c1cccc(Br)c1)N/N=C/c1cccs1 do in these assays?
MEKK2 WT-MEK5: 107; SKN-1 inh: -5; MEKK2 mut-MEK5: 6; NRP1-CendR mod: 8; MEKK3 PB1 HTS: 106

What do the screens show for `C=CCSc1nc(-c2ccccc2)c(C#N)c(=O)[nH]1`?
MEKK2 WT-MEK5: 105; SKN-1 inh: 6; MEKK2 mut-MEK5: 5; NRP1-CendR mod: 7; MEKK3 PB1 HTS: 103

How did COc1cc2c(cc1OC)C(C(=O)Nc1ccc(F)c(Cl)c1)CC(=O)N2 (stereo not drawn) do in these assays?
MEKK2 WT-MEK5: 113; SKN-1 inh: 1; MEKK2 mut-MEK5: 17; NRP1-CendR mod: 13; MEKK3 PB1 HTS: 108

What do the screens show for `COCCCN1C(=O)C(CC(=O)NCCN2CCOCC2)CC(C(=O)N2CCOCC2)=C1C` (stereo not drawn)?
SKN-1 inh: -16; NRP1-CendR mod: 8

Results for CCC1CCCCN1CCCNC(=O)c1ccc2c(c1)c(C)c(C)n2C (stereo not drawn) ?
MEKK2 WT-MEK5: 158*; SKN-1 inh: 15; MEKK2 mut-MEK5: 21; NRP1-CendR mod: -9; MEKK3 PB1 HTS: 99

Results for O=C(NC1CS(=O)(=O)CC1NCc1ccccc1)c1ccccc1 (stereo not drawn) ?
MEKK2 WT-MEK5: 98; SKN-1 inh: 37*; MEKK2 mut-MEK5: 3; NRP1-CendR mod: -18; MEKK3 PB1 HTS: 98

How did Cc1cccc(C)c1Nc1nnc(SCC(=O)Nc2cc(S(=O)(=O)N3CCCCC3)ccc2Cl)s1 do in these assays?
MEKK2 WT-MEK5: 93; SKN-1 inh: -8; MEKK2 mut-MEK5: -1; NRP1-CendR mod: 26*; MEKK3 PB1 HTS: 97

What do the screens show for `C#CCOCCOCCOCCNc1nc(N2CCN(C(=O)[C@H](CCC(=O)O)n3cc(C(N)Cc4ccc(O)cc4)nn3)CC2)nc(N2CCN(C(=O)[C@H](CCCCN)n3cc(C(N)[C@H](C)CC)nn3)CC2)n1` (stereo partly drawn)?
MEKK2 WT-MEK5: 76; MEKK2 mut-MEK5: 2; MEKK3 PB1 HTS: 84

How did COC/C=C/C1=CC2=CC(=O)C(C)(OC(=O)c3cnc4ccccc4n3)C(=O)C2=CN1CCCOC(C)C (stereo not drawn) do in these assays?
MEKK2 WT-MEK5: 90; SKN-1 inh: 19; MEKK2 mut-MEK5: 3; NRP1-CendR mod: 44*; MEKK3 PB1 HTS: 91

Results for Clc1ccc(-c2nc(-c3ccncc3)no2)c(Cl)c1 ?
SKN-1 inh: 36*; NRP1-CendR mod: -4

How did COc1ccccc1C(=O)Nc1ccnn1C1CCN(Cc2cn(C)c3ccccc23)CC1 do in these assays?
MEKK2 WT-MEK5: 116; SKN-1 inh: -12; MEKK2 mut-MEK5: 11; NRP1-CendR mod: 9; MEKK3 PB1 HTS: 102

What do the screens show for `OC(COCC(F)(F)C(F)(F)C(F)(F)C(F)F)Cn1c2ccc(Cl)cc2c2cc(Cl)ccc21` (stereo not drawn)?
MEKK2 WT-MEK5: 135; SKN-1 inh: -5; MEKK2 mut-MEK5: 53*; NRP1-CendR mod: -17; MEKK3 PB1 HTS: 100

How did COc1ccc(F)cc1C1=CC(=O)C[C@H](c2ccc3c(c2)OCO3)C1 do in these assays?
SKN-1 inh: 11; NRP1-CendR mod: 25*

How did CCOc1ccc2nc(N3CCCC(C(=O)NCCCN4CC(C)CC(C)C4)C3)sc2c1 (stereo not drawn) do in these assays?
MEKK2 WT-MEK5: 142*; SKN-1 inh: -3; MEKK2 mut-MEK5: 16; NRP1-CendR mod: -19; MEKK3 PB1 HTS: 107

What do the screens show for `COCCNC(=O)c1cc(-c2ccccc2)nn1CC1CC(c2cccc([N+](=O)[O-])c2)=NO1` (stereo not drawn)?
MEKK2 WT-MEK5: 102; SKN-1 inh: 6; MEKK2 mut-MEK5: 1; NRP1-CendR mod: 31*; MEKK3 PB1 HTS: 104

How did COc1cccc2c1cc1c(=O)n(CC(=O)N3CCCC3)nc(C)n12 do in these assays?
SKN-1 inh: 8; NRP1-CendR mod: 13
